Each structure is given as a SMILES string. The campaign covered roughly 210,000 compounds. About 520 (0.25%) were called active. The sample holds actives, similar compounds and a random draw of the others, so the mix is not that of the screen. Values without a mark were called inactive. Cut-off read from the data, not from the text of the source: active = inhibition above about 50%; inactive = the rest.

Consider five compounds from PubChem BioAssay AID1794808 (University of Kansas High Throughput Screening Laboratory, 2022).

The test system of this test is Plasmodium falciparum apicoplast DNA polymerase (apPOL). Briefly: Pf-apPOL inhibitors, biochemical, fluorescence (AID 1794808). The following applies: Recombinant Pf-apPOL, molecular beacon fluorescence, 1.5 h; at 10 µM; stronger effect = higher value.
Turning to `CCCCC1(c2ccccc2)C(=O)NC(=O)NC1=O`, the inhibition was 81.2% (active).

Consider `Cc1nnc(SCc2nc3ccccc3c(=O)n2-c2ccccc2Cl)s1`, for which the inhibition is 0.3%.

Take `CCC1(c2ccccc2)C(=O)NC(=O)N(C)C1=O` (stereo not given): the inhibition is -0.8%.

As for `CCC1(c2ccccc2)C(=O)NC(=O)N(C(=O)c2ccccc2I)C1=O` (stereo not given), the inhibition is -1.8%.

Turning to `CCn1cc(C(=O)NCc2cccc(C)c2)c2cccnc21`, the inhibition is -12.8%.

In general, inhibition refers to the change of the read-out against control, counted positive when it falls.
